In the library only some 8.9% were active in any assay of this set; here they are far more common.
IMPase cell inh: membrane-permeable compound that blocks inositol monophosphatase; P97697; CHO-M1 cells, IP1 accumulation, HTRF TR-FRET ratio; inhibition (IP1 accumulation), % at 46.1 µM; 120,000 tested, under 10 active; active means well fitted curve in the direction sought with a large enough effect in the signal ratio, not every such curve was filed as active; inconclusive means small, poorly fitted or top-dose-only effect, or a change in a side signal; inactive means no such curve, though single readings can be large or run the other way; the % refers to the signal ratio;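 further: cells stimulated with carbachol in lithium chloride buffer; plate controls were DMSO basal wells for no effect and reference inhibitor wells for full effect; higher means more IMPase inhibition seen as more IP1 and lower FRET ratio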
Target sequence (P97697 whole entry, looked up): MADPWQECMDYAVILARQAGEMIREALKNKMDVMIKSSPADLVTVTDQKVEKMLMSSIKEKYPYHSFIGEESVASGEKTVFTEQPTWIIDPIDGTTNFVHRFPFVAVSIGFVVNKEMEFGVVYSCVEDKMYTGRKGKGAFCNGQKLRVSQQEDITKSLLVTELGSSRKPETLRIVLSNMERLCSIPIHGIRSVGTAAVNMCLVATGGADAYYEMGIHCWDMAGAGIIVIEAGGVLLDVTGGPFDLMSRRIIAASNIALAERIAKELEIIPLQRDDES
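Measured: the HTRF emission ratio (665/620 nm) plus the 620 nm donor channel, each fitted to the Hill equation to give AC50. Cells were CHO-M1 given compounds up to 46 uM and a 30 min carbachol stimulation at 37C.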
ALDH1A1 inh: blocks purified human ALDH1A1 activity | AID 1030 | P00352 | actives 7.3% (n = 220,000) | Purified ALDH1A1, NADH fluorescence, propionaldehyde substrate | Potency, µM (top dose mostly 75.3 µM), inactives show top-dose activity, negative = inhibition, most hits filed as inhibitors; active means well fitted inhibition curve with a large enough effect, not every such curve was filed as active; inconclusive means small, poorly fitted or top-dose-only effect, or another doubt; inactive means no such curve, though single readings can be large or run the other way;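 further: potency means the concentration at half of the fitted maximal effect; plate controls were no enzyme wells and a reference inhibitor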
Target sequence (P00352 whole entry, looked up): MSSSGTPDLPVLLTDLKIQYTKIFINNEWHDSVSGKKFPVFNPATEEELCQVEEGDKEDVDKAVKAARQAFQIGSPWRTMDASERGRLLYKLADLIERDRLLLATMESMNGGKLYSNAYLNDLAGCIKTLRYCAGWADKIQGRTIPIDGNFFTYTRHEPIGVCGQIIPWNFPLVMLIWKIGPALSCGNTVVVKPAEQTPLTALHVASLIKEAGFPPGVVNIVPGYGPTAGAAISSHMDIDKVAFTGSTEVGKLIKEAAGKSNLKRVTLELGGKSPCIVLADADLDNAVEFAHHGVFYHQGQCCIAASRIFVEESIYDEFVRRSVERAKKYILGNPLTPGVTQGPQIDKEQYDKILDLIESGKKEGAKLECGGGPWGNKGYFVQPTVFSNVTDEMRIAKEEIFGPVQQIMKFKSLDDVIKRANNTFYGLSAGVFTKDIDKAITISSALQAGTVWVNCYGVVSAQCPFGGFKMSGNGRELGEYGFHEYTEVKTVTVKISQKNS
IMPase Li inh: cell-permeable IMPase inhibitors with lithium potentiation | CHO-M1 cells, IP1 TR-FRET (IP-One), carbachol + lithium | Potency, µM (top dose mostly 59.4 µM), inactives show at the highest dose activity, negative = IMPase inhibition, usual class: inhibitors | actives 0.35% (n = 210,000);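 further: IP1 builds up when IMPase is blocked and the TR-FRET signal falls; potency means the concentration at half of the fitted maximal effect; plate controls were basal vehicle for no effect and high inhibitor control for full effect; nearly all actives have a fitted effect of over 50% in size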
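Concentration–response in CHO-M1 cells, lithium-potentiated; 30 min at 37C. IP1 detected by competitive TR-FRET after 10 min lysis at RT. Hill-fitted AC50.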
12-hLO inh: blocks human 12-lipoxygenase activity. P18054. purified 12-hLO, xylenol orange hydroperoxide absorbance. Potency, µM (highest dose often 57.1 µM), inactives show top-dose activity change, negative = inhibition, usual class: inhibitors. actives 0.12% (n = 150,000); further: potency means the concentration at half of the fitted maximal effect; nearly all actives have a fitted effect of over 55% in size
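Lipoxygenase turnover measured by absorbance at 573 and 405 nm after Fe-XO development. Human 12hLO 150 nM, arachidonate 40 uM, pH 7.0 Hepes buffer with detergent; 15 min compound preincubation, 30 min reaction.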
NPSR antagonist: neuropeptide S receptor (human) antagonism, cAMP. AID 1461. Q6W5P4. actives 1% (n = 220,000). Potency, µM (doses to about 38.3 µM), for the others: top-dose activity change, negative = inhibition, most hits filed as inhibitors. CHO-NPSR cells, cAMP TR-FRET, antagonist mode; further: potency means the concentration at half of the fitted maximal effect; nearly all actives have a fitted effect of over 50% in size
HPGD block: HPGD (human) dehydrogenase inhibition; actives 4.3% (n = 150,000); purified HPGD, NADH fluorescence kinetic, PGE2 substrate; P15428; Potency, µM, without a hit: top-dose activity change, negative = inhibition, hits mostly inhibitors; active means well fitted inhibition curve with a large enough effect, not every such curve was filed as active; inconclusive means small, poorly fitted or top-dose-only effect, or another doubt; inactive means no such curve, though single readings can be large or run the other way; further: potency means the concentration at half of the fitted maximal effect
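NADH formation kinetics: reaction with 30 uM PGE2 and 1 mM NAD+ (final), 20 nM enzyme, Tris-HCl pH 8 with Tween 20, after 15 min compound preincubation at room temperature. Fluorescence change, last versus first of five reads.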
Active calls of the source: *; ? = inconclusive; . = no result shown; ! = repeats disagree; [ ] = dose if it differs, or a comment. Unless noted, the call rests on the fitted dose curve; in most records, active means well fitted curve in the direction sought with a large enough effect; inconclusive means small, poorly fitted or top-dose-only effect, or another doubt; inactive means no such curve, though single readings can be large; an effect the other way counts as inactive or inconclusive. Unless noted, on the % scale 0 is the no-effect control and ±100 the full control effect.

SMILES	IMPase cell inh	ALDH1A1 inh	IMPase Li inh	12-hLO inh	NPSR antagonist	HPGD block
Cc1cc2c(s1)NC(=O)CN=C2c1cccs1	15	?	-15%[38.3 µM]	-28%	?	25µM*
Cc1cccc(N2C(=O)NC(=O)/C(=C/c3ccc(-c4ccc(C(=O)O)c(Cl)c4)o3)C2=O)c1	.	4%	-10%	.	1%	.
Cc1ncsc1CCOC(=O)c1ccc([N+](=O)[O-])cc1	-2	-9%	27%	-4%	7%	-17%
COc1ccc(S(=O)(=O)NC(CC(=O)N2CCc3ccccc32)c2ccco2)cc1 (stereo unspecified)	-2	?	19%[38.3 µM]	-1%	-21%[46.1 µM]	5%
CCN(CC)CCN/N=C(\C)c1c(O)[nH]c(=O)[nH]c1=O	.	.	.	.	11%	.
C=C1N2CCC(CC2)C1(O)c1ccc(C)c(C)c1 (stereo unspecified)	3	9%	15%	-1%	8%[46.1 µM]	-20%
NP(=O)(OCC(F)(F)F)Oc1ccc(Cl)cc1 (stereo unspecified)	.	-9%	-10%	-2%	25%	-13%
CC(C)Cc1nnc(NC(=O)CCC(=O)N2CCC3(CC2)OCCO3)s1	.	.	.	.	48%	.
COC(=O)C1=Nc2ccccc2/C1=C\c1c(O)n(-c2ccc(OC)cc2)c(=O)[nH]c1=O	13	22µM*	10%[38.3 µM]	?	-29%[46.1 µM]	-11%
CC(N)Cc1ccc(O)cc1 (stereo unspecified)	.	3%	2%	-2%	.	-7%
C=CC(=O)OC	.	13%	-1%	-2%	.	1%
O=C1/C(=C\c2ccccc2)C[C@@]2(O)[C@H]3Cc4ccc(O)c5c4[C@@]2(CCN3CC2CC2)[C@@H]1O5	8	-3%	23%	2%	.	-14%
C[C@@](Br)(C(=O)O)[C@H](Br)C(=O)O	.	-2%[13.5 µM]	4%	3%[11.4 µM]	.	-3%
CN(C)C(=O)Oc1c(Cl)cc(Cl)c2ccccc12	3	0%	-7%[38.3 µM]	2%	3%[46.1 µM]	-7%
Clc1ccc(Cl)c(Cl)c1	.	1%	-6%	-4%	.	-4%
CN1CCN(C(=S)c2ccc([N+](=O)[O-])cc2)CC1	-10	?	1%	-4%	13%	28µM*
C[C@H](CCC(=O)O)C[C@H](C)C[C@H](C)C(=O)/C=C(\O)[C@H](C)C[C@H](C)C/C=C/[C@@H](C)[C@@H](O)[C@@H](C)[C@@H](O)C[C@@H]1CC[C@@](C)(C2CC[C@@](C)([C@@H](C)O)O2)O1 (stereo partly specified)	.	?	8%	1%[0.00818 µM]	.	-2%
Cc1ccc(-c2nc3ccccc3c(=O)n2-c2ccncc2)cc1	-4	?	7%	-3%	5%	-9%
CCN1C(=O)C(=C2C=C(C)N(Cc3ccco3)C(C)=C2)C(=O)N(CC)C1=S	.	?	-20%	.	-56%	.
O=C1/C(=C\c2cc3c(cc2Br)OCO3)N2CCC1CC2	.	3.2µM*	18%	7%	6%	?
CN1CCN(C(=O)Cc2nc3ccccc3[nH]2)CC1	?	11%	-5%[38.3 µM]	-1%	4%[46.1 µM]	-10%
COc1ccc(CCN(C)Cc2c(F)cccc2F)cc1OC	17	10%	-4%[38.3 µM]	7%	-4%[46.1 µM]	2%
Cn1c2ccccc2c2c(C(=O)N3CCC4(CC3)OCCO4)cn(C3CCCCC3)c(=O)c21	-6	?	14%[38.3 µM]	-5%	-10%[46.1 µM]	?
O=[N+]([O-])c1cc(F)c(N2CCCCCC2)cc1N1CCNCC1	.	7.1µM*	9%	.	2%	.
COc1ccc(N(CC(=O)Nc2cccc(SC)c2)S(C)(=O)=O)cc1Cl	9	14µM*	21%[38.3 µM]	-25%	?	?
SMILES	IMPase cell inh	ALDH1A1 inh	IMPase Li inh	12-hLO inh	NPSR antagonist	HPGD block
O=Cc1cn(Cc2c(F)cccc2Cl)c2ccccc12	.	3.2µM*	8%	.	-28%	.
Oc1ccc(Cl)cc1Cc1cc(Cl)ccc1O	.	12%	-2%	?	-12%	14µM*!
NC(N)=N/N=C/c1cn(-c2ccccc2)nc1-c1cccs1	.	-3%	17%	.	-42%	.
COc1ccc(OCC#CCN2CCCCCC2)cc1	.	22µM*	22%	.	12%	.
Cc1cc(C)c(Cn2c(C(=O)O)c(C=O)c3ccccc32)c(C)c1	.	14µM*	7%	.	-33%	.
O=Cc1c(C(=O)O)n(Cc2ccccc2Cl)c2ccccc12	.	?	0%	.	-20%	.
O=[N+]([O-])c1ccccc1CCl	.	13µM*	-13%	-1%	.	2%
O=c1c2ccccc2nc(-c2ccoc2)n1-c1ccccc1Cl	3	16µM*	42%[38.3 µM]	0%	-21%[46.1 µM]	-20%
CC1CN(c2ccc([N+](=O)[O-])cc2Cl)CCN1 (stereo unspecified)	.	16µM*	-10%	.	-7%	.
COC(=O)CCC(=O)Nc1sc(Cc2ccccc2)c(C)c1C(N)=O	.	2µM*	7%	.	-15%	.
CCN1CCN(c2ccc(N)c(C)c2)CC1	.	2%	13%	.	17%	.
CN(C)c1ccc(N(C)C)cc1	.	?	61%	-12%	.	-27%
Cn1c(O)c(C=NC2C(=O)C3(C)CCC2C3(C)C)c(=O)n(C)c1=O (stereo unspecified)	7	?	25%[38.3 µM]	5%	-11%[46.1 µM]	-25%
N#C/C(=C\c1ccc(O)c(O)c1)C(N)=S	?	2.2µM*	13%	13µM*	.	8.9µM*
N#CSCSC#N	.	0.11µM*	40%	-11%	.	6.3µM*
CC(C)C[C@H]1C(=O)N2CCC[C@H]2[C@]2(O)O[C@](NC(=O)[C@@H]3C=C4c5cccc6[nH]c(Br)c(c56)CC4N(C)C3)(C(C)C)C(=O)N12 (stereo partly specified)	.	?	30%	-11%	1.6µM*	-23%
C=C1C2CC[C@@]3(C)C(c4ccoc4)OC(=O)C[C@@]13OC1CC(=O)C(C)(C)C(C(OC(C)=O)C(=O)OC)[C@@]12C (stereo partly specified)	.	11%	11%	-2%	.	-4%
CN1C(=O)NC(=O)[C@]2(Cc3ccccc3N3CCN(c4ccccc4)CC32)C1=O (stereo partly specified)	-3	25µM*	28%[38.3 µM]	-5%	-7%[46.1 µM]	-12%
CC(C)N1C(=O)/C(=C/C=C/c2ccco2)C(=O)N(Cc2ccco2)C1=O	-2	22µM*	5%[38.3 µM]	?	?	32µM*
C=C(CO)CC1CC(O)[C@]2(C)OC3CC4OC5C[C@]6(C)O[C@]7(C)CCC8OC9C[C@]%10(C)OC%11C(C)=CC(=O)OC%11CC%10OC9C[C@@H](C)C8OC7CC6O[C@]5(C)C/C=C\C4OC3CC2O1 (stereo partly specified)	.	1.4µM*	-6%	.	?	.
Cc1ccc(N2C(=O)/C(=C/c3ccc(CN(CCC#N)S(C)(=O)=O)o3)C(=O)NC2=S)cc1	-1	22µM*	1%[38.3 µM]	?	-22%[46.1 µM]	22µM*
CC(C)CCn1c(N2CCN(c3cccc(Cl)c3)CC2)nc2c1c(=O)[nH]c(=O)n2C	10	5%	34%	-2%	-48%	-5%
N[C@H](Cc1ccc(N(CCCl)CCCl)cc1)C(=O)O	0	.	.	3%	.	.
C[C@@H]1CC[C@H]2[C@@H](C)C(=O)O[C@@H]3OC4(C)CC[C@@H]1C32OO4 (stereo partly specified)	.	3%	-5%	.	.	-3%
C=C(C=O)CC1CC(O)[C@]2(C)OC3CC4OC5C[C@]6(C)O[C@]7(C)CCC8OC9C[C@]%10(C)OC%11C(C)=CC(=O)OC%11CC%10OC9C[C@@H](C)C8OC7CC6O[C@]5(C)CC5OC5C4OC3CC2O1 (stereo partly specified)	.	4.5µM*	12%	.	?	.
CCn1c(O)c(/C(C)=N/N2CCCCC2c2cccnc2)c(=O)[nH]c1=S (stereo unspecified)	.	-6%	10%	1%	-5%	-2%

Assay outcomes: PubChem, National Center for Advancing Translational Sciences (NCATS)
